Data reported in PubChem BioAssay (NCI).
About 79,000 compounds went through this panel and 15% of them were active in at least one assay; those are over-represented in the sample as a whole. The source made the active and inactive calls. No stated cut-off is given here; in the data, active means growth inhibition above about 70%; inactive means the rest.

What was measured:
[1] = NCI Yeast Anticancer Drug Screen. Data for the rad50 strain (AID 155);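 further: 0% = growth of vehicle-only cultures of the same strain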; conditions: S. cerevisiae rad50 strain growth inhibition, stronger effect = higher value
Procedure, shortened: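 A DNA repair-deficient yeast mutant serves as the test organism; compound-induced growth inhibition is calculated against vehicle-treated cells.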

[2] = NCI Yeast Anticancer Drug Screen. Data for the mec2-1 strain (AID 157); conditions: S. cerevisiae mec2-1 strain, stronger effect = higher value
Procedure, shortened: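 Using mec2-1 yeast: add compound, measure growth, express inhibition versus vehicle-treated cultures.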

[3] = NCI Yeast Anticancer Drug Screen. Data for the sgs1 mgt1 strain (AID 161);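 further: 0% = growth of cultures given vehicle only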; conditions: S. cerevisiae sgs1 mgt1 strain, stronger effect = higher value
Procedure, shortened: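 Growth of a repair-deficient yeast mutant was monitored after compound treatment and expressed as inhibition relative to vehicle-treated cultures.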

[4] = NCI Yeast Anticancer Drug Screen. Data for the cln2 rad14 strain (AID 165);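 further: 0% = growth equal to vehicle treated cultures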; conditions: S. cerevisiae cln2 rad14 strain, stronger effect = higher value
Procedure, shortened: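 Yeast strain cln2 rad14, bearing defects in cell cycle control and DNA repair, serves as the test system; values reflect growth inhibition compared with vehicle.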

[5] = NCI Yeast Anticancer Drug Screen. Data for the bub3 strain (AID 167); conditions: S. cerevisiae bub3 mutant strain, stronger effect = higher value
Procedure, shortened: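 Inhibition values come from growth of compound-treated mutant yeast normalised to vehicle-treated controls.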

[6] = NCI Yeast Anticancer Drug Screen. Data for the mlh1 rad18 strain (AID 175); conditions: S. cerevisiae mlh1 rad18 strain growth inhibition, stronger effect = higher value
Procedure, shortened: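 Steps: expose repair-defective yeast to compound; measure growth; express inhibition against vehicle-treated controls.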

[7] = at 5.0 µM (retest, dose inferred, filed as 0.5)
[8] = at 50.0 µM (retest, dose inferred, filed as 5.0)

Measured: growth inhibition

CCCCCCCCCCOC(=O)c1cc[n+](C)cc1
inactive: [1]; [7] -4% | [1]; [8] -5% | [1]; at 50.0 µM 13.8% | [2]; [7] 7% | [2]; [8] 6% | [2]; at 50.0 µM 9.5% | [3]; [7] -5% | [3]; [8] 0% | [3]; at 50.0 µM -1.75% | [4]; [7] -3% | [4]; [8] -4% | [4]; at 50.0 µM 46.1% | [5]; [7] -5% | [5]; [8] -6% | [5]; at 50.0 µM -0.65% | [6]; [7] -2% | [6]; [8] -1% | [6]; at 50.0 µM -18.9%

CCCCCCCCCCCCCCCC(=O)NCCN(C)C
inactive: [1]; [7] -2% | [2]; [7] -2% | [3]; [7] 23% | [3]; at 50.0 µM 56.8% | [4]; [7] -3% | [5]; [7] -5% | [6]; [7] 1%
active: [1]; [8] 98% | [1]; at 50.0 µM 98.7% | [2]; [8] 99% | [2]; at 50.0 µM 97% | [3]; [8] 98% | [4]; [8] 99% | [4]; at 50.0 µM 88.8% | [5]; [8] 99% | [5]; at 50.0 µM 97% | [6]; [8] 98% | [6]; at 50.0 µM 98.8%

CC(=O)Nc1ccc2c(ccc3cccc[n+]32)c1
inactive: [1]; [7] -2% | [1]; [8] 0% | [2]; [7] -10% | [2]; [8] -6% | [3]; [7] 1% | [3]; [8] 10% | [4]; [7] -2% | [4]; [8] -6% | [5]; [7] -7% | [5]; [8] -13% | [6]; [7] -1% | [6]; [8] -3%
active: [1]; at 50.0 µM 96.7% | [2]; at 50.0 µM 97.2% | [3]; at 50.0 µM 95.8% | [4]; at 50.0 µM 95.2% | [5]; at 50.0 µM 96.5% | [6]; at 50.0 µM 96.3%

CN(C)CCCNc1ccc(O)c2c1C(=O)c1ccccc1C2=O
inactive: [4]; [7] 32% | [4]; at 50.0 µM 67%
active: [1]; [7] 93% | [1]; [8] 99% | [1]; at 50.0 µM 89.9% | [2]; [7] 95% | [2]; [8] 99% | [2]; at 50.0 µM 87.8% | [3]; [7] 96% | [3]; [8] 99% | [3]; at 50.0 µM 88.2% | [4]; [8] 98% | [5]; [7] 92% | [5]; [8] 98% | [5]; at 50.0 µM 89.7% | [6]; [7] 97% | [6]; [8] 99% | [6]; at 50.0 µM 89.6%

CCCCCCCCC1(OCCCS(=O)(=O)O)COc2ccccc2OCCOCCOc2ccccc2OC1
active: [1]; [8] 87% | [1]; at 50.0 µM 97.9% | [2]; [8] 74% | [2]; at 50.0 µM 87% | [3]; [8] 73% | [3]; at 50.0 µM 97.9% | [4]; [8] 73% | [4]; at 50.0 µM 93.6% | [5]; [8] 80% | [5]; at 50.0 µM 96% | [6]; [8] 87% | [6]; at 50.0 µM 95.2%
inactive: [1]; [7] -13% | [2]; [7] -4% | [3]; [7] -6% | [4]; [7] -4% | [5]; [7] -8% | [6]; [7] -7%

CCC#CC(O)(C(=O)OCC)C1CCCC1 (stereo not given)
inactive: [1]; [7] -148% | [1]; [8] -161% | [1]; at 50.0 µM -1.05% | [2]; [7] -50% | [2]; [8] -51% | [2]; at 50.0 µM 13.5% | [3]; [7] -59% | [3]; [8] -64% | [3]; at 50.0 µM -0.35% | [4]; [7] -57% | [4]; [8] -59% | [4]; at 50.0 µM 33.5% | [5]; [7] -67% | [5]; [8] -85% | [5]; at 50.0 µM 18.4% | [6]; [7] -115% | [6]; [8] -115% | [6]; at 50.0 µM 7.9%

CC(C)(C)C1CCC2c3c([nH]c4ccccc34)C3C(=O)N(c4ccc(C(=O)O)cc4)C(=O)C3C2C1 (stereo not given)
active: [1]; [7] 98% | [1]; [8] 98% | [1]; at 50.0 µM 96.3% | [2]; [7] 99% | [2]; [8] 99% | [2]; at 50.0 µM 99.2% | [3]; [7] 99% | [3]; [8] 99% | [3]; at 50.0 µM 98.5% | [4]; [7] 89% | [4]; [8] 98% | [4]; at 50.0 µM 99.4% | [5]; [7] 74% | [5]; [8] 99% | [5]; at 50.0 µM 99.3% | [6]; [7] 97% | [6]; [8] 99% | [6]; at 50.0 µM 98.8%

CC12C=CC(=O)C=C1CCC1C3CCC(O)(C(=O)CO)C3(C)CC(O)C12F (stereo not given)
inactive: [1]; [7] 2% | [1]; [8] 63% | [1]; at 50.0 µM 11.4% | [2]; [7] 4% | [2]; [8] 65% | [2]; at 50.0 µM 25.6% | [3]; [7] 3% | [3]; [8] 54% | [3]; at 50.0 µM 7.65% | [4]; [7] 6% | [4]; [8] 35% | [5]; [7] 6% | [5]; at 50.0 µM 0.6% | [6]; [7] 4% | [6]; at 50.0 µM 2.15%
active: [4]; at 50.0 µM 72.8% | [5]; [8] 82% | [6]; [8] 79%

O=CC(O)C(O)C(O)C(O)C(=O)NCCCCCCCCCCCCNC(=O)C(O)C(O)C(O)C(O)C=O (stereo not given)
inactive: [1]; [7] 19% | [1]; [8] 22% | [1]; at 50.0 µM 16.4% | [2]; [7] 20% | [2]; [8] 27% | [2]; at 50.0 µM 12.2% | [3]; [7] -20% | [3]; [8] -28% | [3]; at 50.0 µM 21.9% | [4]; [7] -2% | [4]; [8] 18% | [4]; at 50.0 µM 25.2% | [5]; [7] -4% | [5]; [8] 10% | [5]; at 50.0 µM -6.7% | [6]; [7] 20% | [6]; [8] 23% | [6]; at 50.0 µM -20.6%

COC(=O)C1=C(C)NC(C)=C(C(=O)OC)C1c1ccc(/[N+]([O-])=C/c2ccccc2)cc1
active: [1]; at 50.0 µM 85% | [2]; at 50.0 µM 70.8% | [3]; at 50.0 µM 96.4% | [5]; [8] 74% | [5]; at 50.0 µM 78.8% | [6]; at 50.0 µM 93.2%
inactive: [1]; [7] 4% | [1]; [8] 43% | [2]; [7] 5% | [2]; [8] 34% | [3]; [7] 13% | [3]; [8] 25% | [4]; [7] -1% | [4]; [8] 40% | [4]; at 50.0 µM 60.2% | [5]; [7] 17% | [6]; [7] -7% | [6]; [8] 67%
